39 sequences from the supplement of paper PMC6555819 can be followed below.

For one test, the system named is LXRb:RXRa (NR concentration 270 nM, RXRa partner concentration 90 nM). In words: PBM binding z-score (relative to random genomic background probes); higher = stronger binding; sequences stand for … in GC…GCGATTGACAGCGTAGAATGAAGG
In a few lines: (§1)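 Ligand-free nuclear receptor dimers were bound for 1 h to custom Agilent 4×180K protein-binding microarrays. Detection used antibodies against each partner (one per run). Binding z-scores rest on regression-normalized fluorescence, with random background probes as the reference.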
For CTATGTAGGTGAAGGGGGTCATTCAGTTTGAAAG, the PBM binding z-score stood at 5.87.
The sequence CTATGTAGGTTAAGGGGGTCATTGAGTTTGAAAG had a PBM binding z-score of 6.12.
The sequence TCGAGTAGGTTACGGGGGCGTTCAGGGATGAAGA gave a PBM binding z-score of 4.83.
On the same count and under the same terms, under CCCAGTAGGTTACGAGGGGGCATTCAGTGCGAAT stands 6.4.

A further test concerns LXRb homodimer (NR concentration 270 nM). The test is described as above. The gist of the method: as §1
In turn, CCTAGTGGGTCAGGAGGTCACACACCGGATATGA had a PBM binding z-score of 0.0765.
Still for that read-out and setting: as for CCTACTGGGCAAAAAAGGTCATTGATGCCGATAA, the figure is -0.0939; as for TCTAGTTCGTCACGGAGGTCACACACGACGGGTA, 1.17.
Still for that read-out and setting: under CCTAGTTGGTCAAGGTCACGCACGCTATAGGTAC stands 0.524; under ATATGTAGGTTAGCGGGGGTCATTCAGACTAGGC, 8.88.
Sequence CCTAGATGGTCAGGAGGTCACACACCGGATATGA yielded a PBM binding z-score of 0.565.
The same measure, in the same setting: as for CCTAGTTGGTCAGGAAGTCACACACCGGATATGA, the figure is 0.257; as for CGTCAAAGTTAAAGGTAACGTAACAGAAAGCAGC, -0.0705.
Still for that read-out and setting: as for CCTACTGGGCCATTCAGAGGTCACTGATCATATG, the figure is 0.018; as for TAGCCTCGGTCATTCAGGGGCCAGTATAGAAAGC, 0.157; as for CAAACTAGGCCAAGGTCAAAGTCGGTTTGTGCCA, 0.128.
On to ATCGAAAGGTCGAGTTGAGTATAGAGAAAGGGAA, for which the PBM binding z-score is 1.04.
On the same count and under the same terms, under CGTCAAAGTTCAAGGTAAAGTAACAGAAAGCAGC stands 0.837.
Same read-out and setting: as for TCTAGTTGGTCACGGGGGTCACACACGACGGGTA, the figure is 9.37; as for CCTTACGGGTCACTTACAGGTTATAGCATTTGGA, 0.66; as for CCTACTGGGCCATTCAGAGGTCATCGATCATATG, 0.293.
Sequence CAAAATAGGTCAAGAGGTCAAAGTCCGCTTCCCG had a PBM binding z-score of 2.46.
Same read-out and setting: as for TAGCCTAGGTCATGCGGGTCAGTATAGTGTCGGC, the figure is 0.0417; as for GCTTACGGGTCAAAGGTTAAAGCATGAATAGAAT, 0.412.
In turn, CGTCCAAGGTCAAAGGTCAGCGAAGAGATGACGG registered a PBM binding z-score of 1.66.
On the same count and under the same terms, under ATCGAAAGGTCGACGAGGTGAGAATACACCGTTT stands 0.224.
The same measure, in the same setting: under CGTCCAAGGGCAATGCTAGGTCAGTGAAAGCATT stands -1.33; under GCTTACGGGTCAAAAGTTATAGCATGAATAGAAT, 0.409; under CCTACTGGGCCACGAAAGGTGATTGATTCAGTGA, -0.883.
Same read-out and setting: as for ATCGAAAGGTCGTGAGGTGAGTTTACAGAAAGGC, the figure is 0.313; as for TCTACTTGGTCACGGAGGTCACACACGACGGGTA, 1.3.
With TATACAGGATCAAAGGCCAGAGTACGAATGTCGA, the PBM binding z-score turned out to be 0.483.
Still for that read-out and setting: under CCTAGTTGGTCAAGGTCCCACACGCTATAGGTAC stands -0.02; under AGAATGGGGTTATTAAGATCAGGGAATTGCGGTC, 2.14.
Same read-out and setting: as for ATCGAAAGGTCGTGAAGTGAGTATACAGAAAGGC, the figure is 0.774; as for GCTGCTAGGTCAGGTTGGTCAGCTAACGGGTACG, -0.325; as for CCTTACGGGTCACTGACAGCTTATAGCATTTGGA, -0.0269.
AGAATGAGGTTAGCAAAGATCAGGGAAACGCTTG yielded a PBM binding z-score of -0.163.
Still for that read-out and setting: as for CCTAGTTGGTCAGGGGGTCACACACCGGATATGA, the figure is 7.75; as for AGTCGGAGGACAAAGGTCAGAGCTACGCCAGTGA, 0.26.

The test system of another test is PPARa:RXRa (NR concentration 270 nM, RXRa partner concentration 90 nM). The test is described as above. In a few lines:
as §1
Take CCTAGTGGGTCAGGAGGTCACACACCGGATATGA: the PBM binding z-score came out at 5.31.
CCTACTGGGCAAAAAAGGTCATTGATGCCGATAA yielded a PBM binding z-score of 4.85.
Regarding TCTAGTTCGTCACGGAGGTCACACACGACGGGTA, the PBM binding z-score is 4.1.
The sequence CCTAGTTGGTCAAGGTCACGCACGCTATAGGTAC displayed a PBM binding z-score of 4.31.
On the same count and under the same terms, as for ATATGTAGGTTAGCGGGGGTCATTCAGACTAGGC, the figure is 5.81.
On the same count and under the same terms, under CCTAGATGGTCAGGAGGTCACACACCGGATATGA stands 4.14.
The same measure, in the same setting: as for CCTAGTTGGTCAGGAAGTCACACACCGGATATGA, the figure is 0.239; as for CGTCAAAGTTAAAGGTAACGTAACAGAAAGCAGC, 1.46.
CCTACTGGGCCATTCAGAGGTCACTGATCATATG registered a PBM binding z-score of 3.77.
Consider TAGCCTCGGTCATTCAGGGGCCAGTATAGAAAGC, for which the PBM binding z-score was found to be 0.242.
On to CAAACTAGGCCAAGGTCAAAGTCGGTTTGTGCCA, for which the PBM binding z-score stood at 4.79.
The sequence ATCGAAAGGTCGAGTTGAGTATAGAGAAAGGGAA gave a PBM binding z-score of 4.32.
CGTCAAAGTTCAAGGTAAAGTAACAGAAAGCAGC: the PBM binding z-score worked out at 4.4.
The same measure, in the same setting: under CTATGTAGGTGAAGGGGGTCATTCAGTTTGAAAG stands 6.36; under TCTAGTTGGTCACGGGGGTCACACACGACGGGTA, 5.15; under CCTTACGGGTCACTTACAGGTTATAGCATTTGGA, 4.62.
Same read-out and setting: as for CCTACTGGGCCATTCAGAGGTCATCGATCATATG, the figure is 4.19; as for CAAAATAGGTCAAGAGGTCAAAGTCCGCTTCCCG, 6.57; as for TAGCCTAGGTCATGCGGGTCAGTATAGTGTCGGC, 4.05.
Same read-out and setting: under GCTTACGGGTCAAAGGTTAAAGCATGAATAGAAT stands 7.2.
The sequence CGTCCAAGGTCAAAGGTCAGCGAAGAGATGACGG came in with a PBM binding z-score of 7.31.
The sequence ATCGAAAGGTCGACGAGGTGAGAATACACCGTTT returned a PBM binding z-score of 4.87.
The same measure, in the same setting: under CGTCCAAGGGCAATGCTAGGTCAGTGAAAGCATT stands 0.934; under GCTTACGGGTCAAAAGTTATAGCATGAATAGAAT, 5.64; under CCTACTGGGCCACGAAAGGTGATTGATTCAGTGA, 1.75.
Same read-out and setting: as for ATCGAAAGGTCGTGAGGTGAGTTTACAGAAAGGC, the figure is 5.21; as for TCTACTTGGTCACGGAGGTCACACACGACGGGTA, 3.99; as for TATACAGGATCAAAGGCCAGAGTACGAATGTCGA, 1.33.
CCTAGTTGGTCAAGGTCCCACACGCTATAGGTAC showed a PBM binding z-score of 0.398.
The same measure, in the same setting: as for AGAATGGGGTTATTAAGATCAGGGAATTGCGGTC, the figure is 4.48; as for ATCGAAAGGTCGTGAAGTGAGTATACAGAAAGGC, 4.76.
Take GCTGCTAGGTCAGGTTGGTCAGCTAACGGGTACG: the PBM binding z-score was determined as 1.52.
The same measure, in the same setting: under CCTTACGGGTCACTGACAGCTTATAGCATTTGGA stands 4.99; under AGAATGAGGTTAGCAAAGATCAGGGAAACGCTTG, 1.79.
As for CCTAGTTGGTCAGGGGGTCACACACCGGATATGA, the PBM binding z-score turned out to be 5.36.
On the same count and under the same terms, as for AGTCGGAGGACAAAGGTCAGAGCTACGCCAGTGA, the figure is 5.01.
